# Laboratory results reported in PubChem BioAssay (Tox21).
# Results filed as inconclusive are left out. Activity calls are given as the source filed them. The call rests on the fitted dose curve; in most records, active means well fitted activation curve with a large enough effect in the signal ratio in the repeat runs (not every such curve was filed as active); inconclusive means weak or mixed curves; inactive means flat fitted curve, though single readings scatter; the % refers to the signal ratio.
# Experiment: qHTS assay to identify small molecule agonists of the hypoxia (HIF-1) signaling pathway (AID 1224846)
# Conditions: HRE-bla ME-180 cells, beta-lactamase ratio, 17 h; series mostly up to 76.8 µM
# Excerpt: U.S. Tox21 Program National Center for Advancing Translational Sciences [NCATS] NIH Chemical Genomics Center [NCGC] U.S. Environmental Protection Agency [EPA] National Institutes of Environmental Health Sciences [NIEHS] National Toxicology Program [NTP] U.S. Food and Drug Administration [FDA] Tox21 Assay Overview: Hypoxia-inducible factor-1 (HIF-1) is the major hypoxia-regulated transcription factor that controls cellular responses to low oxygen concentration. HIF-1 is composed of two subunits: hypoxia responsive HIF-1-alpha and constitutively expressed HIF-1-beta, which is also known as aryl hydrocarbon receptor nuclear translocator. During hypoxic conditions, HIF-1-alpha heterodimerizes with HIF-1-beta and translocates into the nucleus where the HIF-1 complex binds to the hypoxia-response element (HRE) and activates expression of target genes such as VEGF (vascular endothelial growth factor). The HIF-1 pathway is essential to normal growth and development, and is involved in the pathophysiology of cancer, inflammation, and ischemia. Using a beta-lactamase reporter-gene under control of the hypoxia response element, a cell-based assay [CellSensor(TM) HRE-bla ME-180 from Life Technologies, Carlsbad, CA] was used to measure hypoxia-induced signaling. Tox21 10K library compounds were measured for their ability to induce the reporter gene activity.
# Tox21 Assay Protocol Summary: HRE-bla ME-180 cells were dispensed at 2,000 cells per well in 6 uL of assay medium containing 0.5% dialyzed FBS into black wall/clear-bottom 1536-well plates using a Multidrop Combi (Thermo Scientific, Waltham, MA) dispenser. After the assay plates were incubated at 37C and 5% CO2 for 5 hrs, 23 nL of compounds dissolved in DMSO, positive controls or DMSO only was transferred to each well of the assay plate using a Pintool station (Kalypsys, San Diego, CA). The assay plates were incubated at 37C and 5% CO2 for 17 hrs. One uL of LiveBLAzerTM B/G FRET substrate (CCF4-AM) (Life Technologies) was added to each well using a Flying Reagent Dispenser (Aurora Discovery, San Diego, CA).
# On the % scale 0 is the no-effect control and ±100 the full control effect.
SMILES,outcome,activation
CC1(C)OC(=O)Nc2ccc(Br)cc21,inactive,
Nc1ncnc2c1ncn2Cc1c(F)cccc1Cl,inactive,
N#CCc1ccccc1[N+](=O)[O-],inactive,
COC(=O)CCCCCCCCC(=O)OC,inactive,
c1ccc(SCCSc2ccccc2)cc1,inactive,
CCCCCOC(=O)Nc1nc(=O)n([C@@H]2O[C@H](C)[C@@H](O)[C@H]2O)cc1F,inactive,
C1CCCCCCCCCCC1,,0.351% [at 15.8 µM] (inactive)
COc1cccc(Br)c1,inactive,
COC[C@H](c1ccc(C(F)(F)F)cc1)N1CCN(C2(C)CCN(C(=O)c3c(C)ncnc3C)CC2)C[C@H]1C,inactive,
CN(C)C(=O)Nc1ccccc1,inactive,
CN(C)N=Nc1ccccc1,inactive,
OC/C=C/c1ccccc1,inactive,
CCC(C)(C)C1CCC(OC)CC1 (stereo not given),inactive,
OCCCCCCO,inactive,
CCCCCCCCN(C)CCCCCCCC,inactive,
O=c1[nH]c(=O)n([C@H]2O[C@H](CO)[C@@H](O)[C@@H]2O)cc1/C=C\Br,inactive,
CC1=CC(C)C(C=O)C(C)C1 (stereo not given),inactive,
CCn1c(=O)c2c(nc(/C=C/c3ccc(OC)c(OC)c3)n2C)n(CC)c1=O,inactive,
Cn1cnc2c(=O)[nH]c(N)nc21,inactive,
O=C(O)c1ccc[n+]([O-])c1,inactive,

SMILES,outcome,activation
CCCCCC[C@@H](CCC)C(=O)O,inactive,
NCCNC(=O)c1ccc(Cl)cn1,inactive,
CC(C)N1C(=O)c2ccccc2C1=O,inactive,
C=CCOCC(O)CS(=O)(=O)O (stereo not given),inactive,
CO,inactive,
CCCCCCCCCCCCCCCCCCOCC(O)CO (stereo not given),inactive,
Cc1nc(-c2ccc(OCC(C)C)c(C#N)c2)sc1C(=O)O,inactive,
NC(=O)CCCCC1CCSS1 (stereo not given),inactive,
CCCCNc1ccccc1,inactive,
O=[N+]([O-])c1ccc(Oc2ccc([N+](=O)[O-])cc2)cc1,inactive,
NC(CS)C(=O)O (stereo not given),inactive,
CC(C)COC(=O)c1ccccc1O,inactive,
C=C(C)C(=O)NCCC[N+](C)(C)C,inactive,
CCOC(=O)Cn1c(=O)sc2cccc(Cl)c21,inactive,
OCCN1C[C@H](O)[C@@H](O)[C@H](O)[C@H]1CO,inactive,
CCn1cc(C(=O)O)c(=O)c2cc(F)c(N3CCN(C)CC3)cc21,,-0.496% [at 15.8 µM] (inactive)
CC(C)c1cccc(O)c1,inactive,
C/C=C1\C(=O)C[C@H]2[C@@H]3CCC4=CC(=O)CC[C@]4(C)[C@H]3CC[C@]12C,inactive,
Cc1cc(C)cc(OCC2CNC(=O)O2)c1 (stereo not given),inactive,
O=C(O)/C=C/c1ccc(/C=C/C(=O)O)cc1,inactive,
